About 3,300 (0.97%) of roughly 340,000 compounds were called active. Another 9% or so got no clear call; they are omitted. Calls follow the shape of the dose curve; as a rule, active = well fitted inhibition curve with a large enough effect; inconclusive = small, poorly fitted or top-dose-only effect, or effect the other way; inactive = flat fitted curve, though single readings scatter. The list shows a part of the results.
Assay: qHTS Assay for Modulators of miRNAs and/or Inhibitors of miR-21; also: nearly all actives have a fitted effect of over 55% in size
Conditions: HeLa miR-21-FLuc reporter, luciferase luminescence, 48 h; actives lower the signal
Outline: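 Compounds were titrated across several concentrations (up to approximately 40 uM) and incubated 48 hours with HeLa miR-21-FLuc reporter cells (miR-21 target sequence downstream of FLuc, endogenous miR-21). Readout was firefly luciferase luminescence after lytic detection reagent.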
Potency is read from the fitted curve at half-maximal effect.

Potency, active:
O=C(O)c1ccc(N/N=C2/CCCc3ccccc32)cc1 6.56 µM
COc1ccc(C(=O)N=c2sc3c(C)ccc(OC)c3n2C)cc1 0.185 µM
CC(=O)Nc1ccc(C(=O)NCCc2ccccc2)cc1 7.36 µM
COc1ccc2c(c1)Cc1sc(NC(C)=O)nc1-2 0.631 µM
COCCNc1oc(-c2ccc(Cl)cc2)nc1C#N 9.27 µM
Cc1cccc(-n2nnc(-c3nc(-c4cccs4)no3)c2N)c1C 0.0927 µM
c1ccc(CCc2nc3ccccc3[nH]2)cc1 9.27 µM
O=C(CCCn1c(=O)c2cccn2c2ccccc21)Nc1cccc(Cl)c1 2.93 µM
Cc1nn(Cc2ccccc2Cl)c(Cl)c1C(=O)NCCc1ccccc1 2.07 µM
CC1CCN(C(=O)c2cc(-c3ccco3)on2)CC1 3.69 µM
Cc1ccc(C(=O)NCCc2c[nH]c3ccccc23)s1 5.21 µM
CCc1ccc2nc3n[nH]c(N)c3cc2c1 2.33 µM
COCC(=O)Nc1ccc(OCc2ccccc2)cc1 11.7 µM
Cc1nc(-c2nc(-c3c(C(=O)NN)noc3C)cs2)cs1 4.14 µM
CC(C)c1cc(C(N)=O)c(NC(=O)c2cccc(COc3ccc(Cl)cc3)c2)s1 0.585 µM
Nc1ccc(SCc2nc3cccc4c3n2CCC4)cc1 14.7 µM
COc1ccc(-c2nc3c4ccccc4[nH]c(=O)n3n2)cc1 3.69 µM
N/C(=N\OC(=O)c1ccc2c(c1)OCO2)c1cccnc1 3.69 µM
Cc1cc(C(=O)COC(=O)c2ccc(O)cc2)c(C)n1Cc1ccco1 1.85 µM
CCCCNC(=O)c1cccc(NC(=O)c2nsc3ccccc23)c1 2.93 µM
CC(=O)c1sc(Nc2nc3cc4c(cc3s2)OCO4)nc1C 1.85 µM
CC(C)c1ccc(NC(=O)COc2ccc(F)cc2C(=O)c2cnn(-c3ccccc3)c2)cc1 2.93 µM
O=C1N/C(=C\c2nc3ccccc3s2)c2ccccc21 0.0736 µM
O=C(Nc1ccc(F)cc1)c1nsc(Cl)c1Cl 1.65 µM
Cc1nc2c(-c3ccccc3)cnn2c(N2CCOCC2)c1C 2.33 µM
CC(C)(C)c1ccc(/C=N/NC(=O)C2CCCC2)cc1 16.5 µM
Nc1nc2ccc(-c3nc4ccccc4o3)cc2s1 0.927 µM
COC(=O)c1ccc(NC(=S)Nc2ccccn2)cc1 2.07 µM
COc1c(O)cc2oc(-c3ccc(O)c(O)c3)cc(=O)c2c1O 5.21 µM
Cc1ccc(CONC(=O)c2ccccc2)cc1 18.5 µM
COc1ccccc1C(=O)O/N=C(\N)c1ccccc1Cl 3.29 µM
Cc1ccc(NC(=O)Nc2ccc3c(c2)OCO3)cc1F 0.736 µM
CCCc1cc(C(=O)Nc2cccc(Cl)c2C)no1 6.56 µM
CC(C)C1COC(c2cccc3ccccc23)=N1 (configuration not stated) 6.56 µM
COc1ccc(C(=O)NCCSC2CCCCC2)cc1 7.36 µM
Cc1ccc(-c2noc(-c3ccccc3F)n2)cc1 1.47 µM
Cc1nn(Cc2ccccc2)c(Cl)c1C(=O)NCCc1ccccc1 2.33 µM
Cc1cc(C(=O)COC(=O)c2cc(Cl)ccc2N)c(C)n1Cc1ccco1 2.93 µM
Cc1cc2oc(C(=O)Nc3nonc3C)c(C)c2cc1C 0.656 µM
O=C(O)c1cnn(-c2nc(-c3ccc(Cl)c(Cl)c3)cs2)c1C(F)(F)F 5.21 µM
Cc1cc2cc3c(N)[nH]nc3nc2cc1C 14.7 µM
CC(C)CC(=O)Nc1ccc2nn(-c3ccccc3)nc2c1 0.656 µM
COc1cccc(NCCC(=O)c2cccc([N+](=O)[O-])c2)c1 13.1 µM
C/C(=N\Nc1nncc2ccccc12)c1ccc(C(C)(C)C)cc1 7.36 µM
Cc1nc(Cl)cc(N/N=C/c2ccc(O)cc2)n1 18.5 µM
CCOC(=O)c1sc2nc(-c3ccccc3)ccc2c1N 0.0927 µM
Cc1cc(/C(N)=N/OC(=O)c2ccc(Cl)cc2)no1 1.47 µM
CCN(C(=O)c1cc2ccccc2oc1=O)c1ccccc1 6.56 µM
COc1ccc(C(=O)NCCOc2ccccc2Cl)c(OC)c1OC 5.85 µM
O=C(Nc1ccc(N2CCCC2)cc1)c1cccc(Cl)c1 0.329 µM
N/C(=N\OC(=O)c1ccc(Cl)cc1)c1cccnc1 2.61 µM
Cc1cn2c(=O)cc(COC(=O)c3cccc(NC(=O)COc4ccccc4Cl)c3)nc2s1 0.329 µM
O=C(c1ccncc1)N1N=C(c2ccc(Cl)cc2)CC1c1ccccc1O (configuration not stated) 6.56 µM
Nc1nc(Nc2ccc(Cl)cc2Cl)nc(C(F)(F)F)n1 6.56 µM
N/C(=N\OC(=O)Cc1ccc(Cl)cc1)c1ccccn1 13.1 µM
O=C(CNC(=O)c1ccccc1F)N/N=C/c1ccc2c(c1)OCO2 18.5 µM
Cc1ccc(/C=N/NC(=S)N2CCOCC2)cc1 13.1 µM
Cc1nc2ccccc2nc(C)c1=NOCc1ccc(C#N)cc1 11.7 µM
CCOC(=O)c1ccc(NC(=O)C(CC)Sc2nc3ncccc3o2)cc1 (configuration not stated) 4.65 µM
O=S(=O)(Nc1cccc(-c2ccc(N3CCCCCC3)nn2)c1)c1cccc(F)c1 9.27 µM
Fc1ccc(-c2cc(-c3nc(-c4ccccc4)no3)[nH]n2)cc1 5.85 µM
COc1ccc(-c2noc(-c3cc(C(C)C)[nH]n3)n2)cc1 3.29 µM
Cc1c(C(=O)OC(C)C)sc(N)c1C(=O)OC(C)C 6.56 µM
Clc1ccc(-c2cn3nc4c(nc3n2)CCCC4)cc1 0.117 µM
COc1ccc(CNC(=O)Nc2ccccc2)cc1 4.65 µM
COc1cc(Cl)ccc1OCc1cc(C(=O)N(C)CCc2cnn(C)c2)no1 5.85 µM
O=C(Nc1cc2c(cc1Br)OCCO2)c1ccco1 6.56 µM
Cc1cc(-c2ccccc2)nc(-c2ccccc2)c1C 7.36 µM
Cc1ccc2nc(CNC(=O)c3ccccc3)[nH]c2c1 6.56 µM
O=C(Nc1ccn(Cc2ccccc2)n1)c1n[nH]c([N+](=O)[O-])c1Cl 2.07 µM
O=c1oc2ccccc2cc1-c1nc(-c2cccs2)no1 1.17 µM
CN(/N=C/c1ccc2c(c1)OCO2)c1ccccc1 6.56 µM
O=C(COc1ccccc1F)Nc1ccc2c(c1)OCCO2 1.17 µM
Nc1ccc(Oc2cc(N)cc(Oc3ccccc3)c2)cc1 8.26 µM
CCOC(=O)C1=C(CSc2nc(-c3ccccc3)ccc2C#N)OC(N)=C(C#N)C1c1ccc(OC)cc1 (configuration not stated) 11.7 µM
COc1ccc2c(c1)OC/C(=C/c1cccs1)C2=O 5.85 µM
COc1cccc2cc(-c3nc(-c4ccccc4F)no3)c(=O)oc12 0.185 µM
N/C(=N\OC(=O)COc1ccc(Cl)cc1Br)c1ccncc1 1.65 µM
O=C(c1ccc(-c2ccc(Cl)cc2Cl)o1)N1CCOCC1 7.36 µM
O=c1c2ccccc2nnn1COc1cccc2ccccc12 14.7 µM
COc1cccc(NC(=O)C(=O)NCCc2ccc(F)cc2)c1 11.7 µM
O=C(OCC(=O)N1CCOCC1)c1ccccc1Cc1ccccc1 2.93 µM
Cn1c(NC(=O)CCC2CCCCC2)cc(=O)n(C)c1=O 1.17 µM
COc1cccc2[nH]c(=O)c(-c3ccccc3)cc12 1.65 µM
O=C(O)c1ccccc1C(=O)NNc1cccc(Cl)n1 5.85 µM
CCC(CC)c1nnc(NC(=O)c2ccc3c(c2)OCO3)s1 7.36 µM
N#Cc1ccccc1CSc1nc2ccsc2c(=O)n1Cc1ccccn1 16.5 µM
COc1ccc(C2=NN(S(C)(=O)=O)C(c3cccs3)C2)cc1OC (configuration not stated) 7.36 µM
CCCOC(=O)c1c(N)sc(C(=O)OCC)c1C 14.7 µM
COc1ccc(C(=O)NC2=Nc3ccccc3N=C(C)C2c2ccccc2)cc1 (configuration not stated) 13.1 µM
Cc1ccc(-c2nnc(SCc3ccccc3)o2)cc1 2.93 µM
COc1ccc(-c2coc3cc(O)cc(O)c3c2=O)cc1OC 13.1 µM
CC(C)(C)SCCNC(=O)/C=C/c1ccccc1 11.7 µM
Cc1ccc2nc(NC(=S)NC(=O)c3ccco3)sc2c1 0.736 µM
O=[N+]([O-])c1cccc(-c2ccc(SCc3ccccn3)nn2)c1 6.56 µM
Fc1ccccc1CSc1nnc(-c2cccs2)o1 3.29 µM
O=C(COc1ccccc1Cl)Nc1ccccc1C(=O)N1CCCCC1 6.56 µM
NNC(=O)c1cccc(COc2ccc3c(c2)CCC3)c1 0.185 µM
Oc1c(/C=N/c2ccccn2)sc2ccccc12 2.07 µM
Cc1ccc(-n2ncc3c(SCc4ccccc4)ncnc32)cc1 3.29 µM
C=CCn1c(SCC(=O)Nc2ccc(-c3nc4ccc(C)cc4s3)cc2)nnc1-c1ccccc1 1.17 µM
O=C(COc1ccc(F)cc1Br)NCc1ccccn1 14.7 µM
CCOC(=O)Nc1sc2c(c1C#N)CCC(C)C2 (configuration not stated) 5.21 µM
Cc1ccccc1-c1ncnn1-c1sc2c(c1C#N)CCCCC2 1.31 µM
Cc1ccccc1OCC(O)Cn1nnc2ccccc21 (configuration not stated) 7.36 µM
COc1cccc([C@@H]2Oc3ccc(OC)cc3C(=O)[C@H]2OC(=O)NCc2ccc3c(c2)OCO3)c1 5.85 µM
Clc1ccc(-c2cnc3ccccc3n2)cc1 4.14 µM
